# Results reported in PubChem BioAssay AID1508600 (Functional Genomics Laboratory (NCATS/FGL), 2020).
# In all, about 53,000 sequences went through this assay and about 3,700 (7%) were called active.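 How the source made its calls: active means gene knockdowns whose robust z-score for IL-1 alpha signal is at least 2 or at most -2, so actives lie on both sides; inactive means the rest.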 Many of the other results were omitted from the sample, so actives are more common in it than they were.
# Assay: Components of the Cytosolic LPS Sensing Pathway: Gene Identification via Genome-wide siRNA Screen;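 further: robust z of the log signal after scaling to non-targeting control siRNA wells of the plate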
# Conditions: RAW264.7 macrophages, IL-1a HTRF, actives lie on both sides, screened at 100 nM (by protocol), cells primed 5 h with Pam3CSK4 first
# Method in brief: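 RAW264.7 mouse macrophages reverse-transfected with single siRNAs (100 nM final) for 48h, primed with Pam3CSK4 for 5 hours, then transfected with LipidA for 24 hour. Supernatant IL-1a read by HTRF; values normalized to negative-control median, log-transformed robust z-scores.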
row,Sequence,z-score
1,GGAGGUGGAAUCUUUCCCUTT against Aplp1,-1.68 (inactive)
2,CCACCUGUCGAGAUGUCGUTT against Ppp1r13b,1.1 (inactive)
3,CCUACCAUAGCAACACUAUTT against Kcna2,3.14 (active)
4,GCUAAUGGUCCAUUGAUAUTT against Btn2a2,0.229 (inactive)
5,GCAUGUCUCAACUAAGGACTT against Upk3b,1.03 (inactive)
6,GGUAUACAGGAUGUUAAGGTT against Pdlim4,0.889 (inactive)
7,GGACGAUUCUUUUCUCCAGTT against Surf1,-2.07 (active)
8,GGCCAUCGAACUCAAUCUCTT against Lrrc57,0.243 (inactive)
9,GGUACUUCCUACCUAACAGTT against Nipa1,-0.235 (inactive)
10,GGUCCUAGGUACAAUCACUTT against Slfn10-ps,-2.58 (active)
11,GGACAAAGCUAUUGGGAUUTT against Olfr402,1.45 (inactive)
12,GGAGGAAAAUCAGACAGGATT against Olfr1419,-0.13 (inactive)
13,GGUCAAUGCUGUUUUUGUUTT against Mxi1,2.41 (active)
14,GGUCCUAGGCCUACUCAUCTT against Cd46,-0.318 (inactive)
15,GGGCUAUGCAGACCUGUACTT against Cyb561,-2.45 (active)
16,AUGAAAACCAUUCCCAAUUTT against Olfr435,5.22 (active)
17,GGUUCAAUUCAAGUCUUUATT against Olfr195,0.339 (inactive)
18,GGACCUGAAUAAGACUAUUTT against Lgmn,-0.429 (inactive)
19,GGAUUCGUUCAGCUAAGGGTT against Olfr1023,1.29 (inactive)
20,CGAGAAACAGAGUAUCAAGTT against Utp23,0.776 (inactive)
21,CCGUCAUCUACACCUAUUUTT against Olfr525,0.102 (inactive)
22,GGAAAGCAUGAGUUAAUAATT against Slain2,1.38 (inactive)

row,Sequence,z-score
1,GGCUUAAAUGCGUUCUACATT against Slc25a3,0.0986 (inactive)
2,GGCUGUUCAAAAAUUUCGGTT against Sox17,-0.261 (inactive)
3,GUACAAGUGUGGACCCUUATT against Chchd2,0.409 (inactive)
4,GGCUCUGGCUAAGUACUUGTT against Cenpb,-0.943 (inactive)
5,GGUACUUCCUCAUUUACCUTT against Zdhhc4,0.541 (inactive)
6,CGCCCUUGGAGGUUAAUCATT against Nsg2,0.26 (inactive)
7,CGCCGGAAGUUCUACCACUTT against Tmem205,0.223 (inactive)
8,GCUCACUGCUACAAAUACCTT against Prss2,-1.82 (inactive)
9,GGUGUCUUAUGAGCAAUAUTT against Pdcd6,-1.12 (inactive)
10,GGAUGUGUCUCACUUCUUGTT against Th,-1.5 (inactive)
11,GGUUUUAUCCCUGUUUCCUTT against Naaa,-0.115 (inactive)
12,GCAUCUAACUACUUGGGCCTT against Hhip,1.18 (inactive)
13,GGUUCAACUUCACACUGAGTT against Mettl22,1.08 (inactive)
14,GGUGUUGGAAGAGAUGCUGTT against Ap3m2,0.405 (inactive)
15,GCUGGUUAGACCCUUCCAATT against Hnf4g,3.56 (active)
16,CCCGAUUACUGGAGUUAAATT against Kbtbd7,2.32 (active)
17,GGAGACCUGAAUUUUUCAGTT against Tab2,0.469 (inactive)
18,GCGUGAACCUCCUUCUUGATT against Ramp3,-1.29 (inactive)
19,GGAAGACGGCAACUAUCCATT against Cyp2c50,1.23 (inactive)
20,GGCCAAGCAUGUUUUGUCATT against Cep72,-0.639 (inactive)
21,GCUUGCUUAUGGCCUAUUATT against Ucma,-2.05 (active)
22,GCUUACUUCCAAGGUCUACTT against Ptch2,0.905 (inactive)

row,Sequence,z-score
1,GGACAAAGAGAAUGAUGGATT against Cdc25b,-1.68 (inactive)
2,GUGUCUCUGUACUUAUUAUTT against Olfr483,0.69 (inactive)
3,GGAGAUGCGAGUACAACUGTT against Ermn,0.479 (inactive)
4,GGCAAUAGCUACACCUUCATT against Csf1r,1.9 (inactive)
5,GCCAUGAAGCUAAAUAAUCTT against Optn,-1.31 (inactive)
6,GGAAUUUGUGACCAACUAUTT against Rbm4b,1.07 (inactive)
7,GCAGCUUUUUGAGGUGUUATT against Slc9a7,3.07 (active)
8,GGGAAAAGGUCAGUGAAGUTT against Fam219b,-0.305 (inactive)
9,CCUGAAGUGGAGAUUCAACTT against Kcnj6,-1.27 (inactive)
10,GCUGGCUUCAUUUUACUUATT against Degs1,0.126 (inactive)
11,GGCGACACAUUAAAAUAGUTT against Mepe,2.19 (active)
12,GCUCAUCUCGAUUUGACUGTT against Cln3,-1.67 (inactive)
13,GGAGAACUGAAGAAUCCAATT against Med11,1.78 (inactive)
14,GGAGCAGAAUGAGAAGACUTT against Marchf8,2.16 (active)
15,GGGCCUCAUCUUUGUGGUATT against Arf5,0.359 (inactive)
16,GGACUGUGACAUAUUCUUUTT against Zfp54,2.74 (active)
17,GGCUCAAAAGUCUUGGGACTT against Hells,0.31 (inactive)
18,GGAUCUCUUAGGUAUCUUATT against Nlrp14,1.45 (inactive)
19,CCGUUUACUUCGUCCAAGUTT against Crlf1,-0.134 (inactive)
20,GGAAGUGGAACACAUGAUCTT against Zfp346,-0.449 (inactive)
21,GGACACCAUAUGGUUAGCUTT against Tedc1,-2.25 (active)
22,GGUCUGGUGGAGUUGAGAATT against Ccdc80,-0.617 (inactive)

row,Sequence,z-score
1,GGUCCAUACAAGUGUUUGATT against Camk2b,-0.15 (inactive)
2,GGCCCUGAACUGGUUUUGUTT against Osbpl10,-0.119 (inactive)
3,GGAAUGUAACUGAAAGACUTT against Myo1c,0.486 (inactive)
4,GGAAGUUGUAGGAGAAAACTT against Rnf214,-0.624 (inactive)
5,GGUCUUGCUAUUUGUGAUATT against Olfr1294,0.617 (inactive)
6,GGGAGAAACGCAUCUUAUCTT against Ngly1,2.38 (active)
7,GGCAGAGAAUCAGCUCCUUTT against Il16,0.377 (inactive)
8,GGCUUCAGUGAUGAAUGAATT against Tor1aip1,-0.594 (inactive)
9,GGACAUUGAGAACAUUAUCTT against Caln1,-1.14 (inactive)
10,GGUUUCAUUUUUCGAGGAGTT against Cit,-0.269 (inactive)
11,GGGAGACCCAAUGUCAUCATT against Dtx3,-1.25 (inactive)
12,GGAUACAUGUGGUGCCAAUTT against Banf1,-0.529 (inactive)
13,GGACUGUGGCACAGAGAAATT against Hgfac,-0.116 (inactive)
14,GGCUUAGUAUGUUGUAUUCTT against Fam241b,0.189 (inactive)
15,GCAGUCGAAGCACUAAAAATT against Dnaaf2,0.412 (inactive)
16,CCCAGGGUGUCAAUCUAAATT against Cby1,-0.381 (inactive)
17,GGCUUGAUUGCAUCUUUAUTT against Ebpl,-0.765 (inactive)
18,GCACCCUACCUGCUAAUGUTT against Slitrk1,3.59 (active)
19,CGAACGUGAUGAGUUAUGGTT against Vmn1r83,-2.67 (active)
20,GCUGCUUUCUUUGGAGGACTT against Olfr484,2.27 (active)
21,GGUCAGAAGAGAUGCCAAUTT against Hcar1,-0.494 (inactive)
22,GGCAUCCUGUUGAAACUGATT against Vezt,-0.962 (inactive)

row,Sequence,z-score
1,GGAGUGAGACAAUUCUCACTT against Sprr2k,0.555 (inactive)
2,GGAACAGCUGACCUACUUUTT against Ahi1,1.08 (inactive)
3,UGUAACCAUGGUUACCGUGTT against Olfr1513,0.311 (inactive)
4,GCCAAUUUGAAGGUUUUCATT against Tlr8,1.58 (inactive)
5,GGAGUAAAUUGAGAAACCATT against Acsm5,-0.149 (inactive)
6,CGCAUAAUGGAUGAGAGGATT against Mef2a,0.871 (inactive)
7,GGGUGUUCCAGAAGUAUCUTT against Lars2,-1.76 (inactive)
8,CGACCACAUGAGGAUGCAUTT against Zbtb20,-0.974 (inactive)
9,CCUGCUCCUUACAUCUCGCTT against Foxred2,1.51 (inactive)
10,GGAUACUCUCAGGACGUGATT against Ncbp2,-2 (active)
11,GCUUCGAGAGUCAACUAUGTT against Mecom,0.232 (inactive)
12,GGAAGUGGAAUAUGUCACCTT against Cd300lf,-0.206 (inactive)
13,GGAAUGAGGGUAAUGAAUATT against Plin3,-1.74 (inactive)
14,GCCGAUAGCAUAGACAGUGTT against Kansl2,0.6 (inactive)
15,GCCUUAGGGAGUGUUAAAATT against Spink8,-0.304 (inactive)
16,GGCCUGCCGGAGAUAAAGATT against Tex43,-0.759 (inactive)
17,GGCGAAAAGACCAGUUAUGTT against Man2c1,2.31 (active)
18,CCAAGAAAUUGCACUGGGATT against A130050O07Rik,0.781 (inactive)
19,GUGACACCUUUAUGGAGAGTT against Olfr1271,0.267 (inactive)
20,GGCUGUGGUGAAGACUUUCTT against Cd81,-1.06 (inactive)
